Data reported in article PMC5700166.

Target: T1, GST-Dm-Relish (Drosophila melanogaster, UniProt Q94527 99-473)
T1 sequence: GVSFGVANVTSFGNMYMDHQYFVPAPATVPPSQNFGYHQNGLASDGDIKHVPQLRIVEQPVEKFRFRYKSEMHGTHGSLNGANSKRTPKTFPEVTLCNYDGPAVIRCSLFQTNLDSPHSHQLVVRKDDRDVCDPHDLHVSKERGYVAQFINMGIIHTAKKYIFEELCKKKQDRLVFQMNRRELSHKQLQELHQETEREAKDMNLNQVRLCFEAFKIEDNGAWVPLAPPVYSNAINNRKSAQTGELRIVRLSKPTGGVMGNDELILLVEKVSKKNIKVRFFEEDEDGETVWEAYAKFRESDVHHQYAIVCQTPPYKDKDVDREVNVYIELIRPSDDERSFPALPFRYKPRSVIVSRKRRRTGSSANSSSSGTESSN
Test: protein-binding microarray (PBM); PBM: ~300 nM protein, 6 mM HEPES pH 7.8, 80 mM KCl, 0.5 mM EDTA, 0.5 mM EGTA, 6% glycerol, 35 ng/ul poly-dIdC, 1% milk, 1 h, room temperature; Ap Aiptasia and Nv Nematostella (sea anemones) / Co Capsaspora / Aq Amphimedon (sponge) / Dm Drosophila / Hu human; RHD is the Rel homology domain; high values mean tight binding
Conditions: dsDNA, one strand shown

Sequence | binding signal
CCGATTAACATCAGGGGATTTGATGATGTTAATCGGGTCTTGATTCGCTTGACGCTGCTG | 4.27 z-score
CCGATTAACATCAAAAATCCCCTTGATGTTAATCGGGTCTTGATTCGCTTGACGCTGCTG | 10.1 z-score
CCGATTAACATCAGGGGGAGTAATGATGTTAATCGGGTCTTGATTCGCTTGACGCTGCTG | 3.45 z-score
CCGATTAACATCACTCATCCCCGTGATGTTAATCGGGTCTTGATTCGCTTGACGCTGCTG | 2.33 z-score
CCGATTAACATCAGAATTCCCCATGATGTTAATCGGGTCTTGATTCGCTTGACGCTGCTG | 6.72 z-score
CCGATTAACATCAATCCTCCCCCTGATGTTAATCGGGTCTTGATTCGCTTGACGCTGCTG | 2.9 z-score
CCGATTAACATCACCCTTCCCCCTGATGTTAATCGGGTCTTGATTCGCTTGACGCTGCTG | 2.99 z-score
CCGATTAACATCAGGGGACTCACTGATGTTAATCGGGTCTTGATTCGCTTGACGCTGCTG | 8.85 z-score
CCGATTAACATCAGGGGGATTAATGATGTTAATCGGGTCTTGATTCGCTTGACGCTGCTG | 5.97 z-score
CCGATTAACATCAGGGGGATAACTGATGTTAATCGGGTCTTGATTCGCTTGACGCTGCTG | 7.19 z-score
CCGATTAACATCACGATTTCCCCTGATGTTAATCGGGTCTTGATTCGCTTGACGCTGCTG | 5.06 z-score
CCGATTAACATCAAAATACTCCCTGATGTTAATCGGGTCTTGATTCGCTTGACGCTGCTG | 1.83 z-score
CCGATTAACATCAGGGGAATTTATGATGTTAATCGGGTCTTGATTCGCTTGACGCTGCTG | 9.13 z-score
CCGATTAACATCAGGGGGTTCCATGATGTTAATCGGGTCTTGATTCGCTTGACGCTGCTG | 9.47 z-score
CCGATTAACATCAGGGGGATTCATGATGTTAATCGGGTCTTGATTCGCTTGACGCTGCTG | 7.41 z-score
CCGATTAACATCACACAACCCCCTGATGTTAATCGGGTCTTGATTCGCTTGACGCTGCTG | 4.91 z-score
CCGATTAACATCAATACTTCCCCTGATGTTAATCGGGTCTTGATTCGCTTGACGCTGCTG | 7.81 z-score
CCGATTAACATCAAGATTTCCCATGATGTTAATCGGGTCTTGATTCGCTTGACGCTGCTG | 2.29 z-score
CCGATTAACATCAAATTGTCCCCTGATGTTAATCGGGTCTTGATTCGCTTGACGCTGCTG | 2.6 z-score
CCGATTAACATCAGGGTATTTTATGATGTTAATCGGGTCTTGATTCGCTTGACGCTGCTG | 5.65 z-score

Sequence | binding signal
CCGATTAACATCACAATCCCCCCTGATGTTAATCGGGTCTTGATTCGCTTGACGCTGCTG | 5.35 z-score
CCGATTAACATCAGGGGAGTTACTGATGTTAATCGGGTCTTGATTCGCTTGACGCTGCTG | 7.83 z-score
CCGATTAACATCAGGGGGAAGAATGATGTTAATCGGGTCTTGATTCGCTTGACGCTGCTG | 4.78 z-score
CCGATTAACATCAGGGCCTCCCCTGATGTTAATCGGGTCTTGATTCGCTTGACGCTGCTG | 7.13 z-score
CCGATTAACATCAAAGTCCCCCTTGATGTTAATCGGGTCTTGATTCGCTTGACGCTGCTG | 8.18 z-score
CCGATTAACATCAGGGGGGTTAATGATGTTAATCGGGTCTTGATTCGCTTGACGCTGCTG | 6.25 z-score
CCGATTAACATCAACTTCCCCCCTGATGTTAATCGGGTCTTGATTCGCTTGACGCTGCTG | 7.29 z-score
CCGATTAACATCAGGGGGCTATATGATGTTAATCGGGTCTTGATTCGCTTGACGCTGCTG | 2.75 z-score
CCGATTAACATCAAGGGGGAAAATGATGTTAATCGGGTCTTGATTCGCTTGACGCTGCTG | 4.2 z-score
CCGATTAACATCAGGATACCCCCTGATGTTAATCGGGTCTTGATTCGCTTGACGCTGCTG | 5.79 z-score
CCGATTAACATCACCAAATCCCCTGATGTTAATCGGGTCTTGATTCGCTTGACGCTGCTG | 4.48 z-score
CCGATTAACATCAGGGGCCCCCCTGATGTTAATCGGGTCTTGATTCGCTTGACGCTGCTG | 7.07 z-score
CCGATTAACATCAGGACTCCCCCTGATGTTAATCGGGTCTTGATTCGCTTGACGCTGCTG | 8.9 z-score
CCGATTAACATCAAAACTTCCCCTGATGTTAATCGGGTCTTGATTCGCTTGACGCTGCTG | 8.98 z-score
CCGATTAACATCAGGGGAACGCATGATGTTAATCGGGTCTTGATTCGCTTGACGCTGCTG | 2.68 z-score
CCGATTAACATCAGGGGACTCCATGATGTTAATCGGGTCTTGATTCGCTTGACGCTGCTG | 7.69 z-score
CCGATTAACATCAATTCCCCAGGTGATGTTAATCGGGTCTTGATTCGCTTGACGCTGCTG | 2.37 z-score
CCGATTAACATCAGGGGAAGACCTGATGTTAATCGGGTCTTGATTCGCTTGACGCTGCTG | 8.75 z-score
CCGATTAACATCAGGGCGCCCCCTGATGTTAATCGGGTCTTGATTCGCTTGACGCTGCTG | 5.55 z-score

Target: T2, GST-Aq-NF-kB (Amphimedon queenslandica, UniProt A9Y5G7 2-389)
T2 sequence: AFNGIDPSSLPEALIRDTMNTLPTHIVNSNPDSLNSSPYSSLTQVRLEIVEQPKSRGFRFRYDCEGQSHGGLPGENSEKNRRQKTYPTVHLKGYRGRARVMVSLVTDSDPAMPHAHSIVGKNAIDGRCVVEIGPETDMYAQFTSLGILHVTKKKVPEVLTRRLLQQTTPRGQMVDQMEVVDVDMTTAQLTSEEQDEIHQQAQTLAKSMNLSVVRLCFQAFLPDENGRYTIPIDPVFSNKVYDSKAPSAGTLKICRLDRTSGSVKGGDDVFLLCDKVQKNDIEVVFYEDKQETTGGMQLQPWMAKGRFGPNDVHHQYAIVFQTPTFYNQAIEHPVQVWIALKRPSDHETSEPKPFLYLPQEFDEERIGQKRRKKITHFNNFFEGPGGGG
Test: as above
Conditions: dsDNA, one strand shown

Sequence | binding signal
CCGATTAACATCAGGGGATTTGATGATGTTAATCGGGTCTTGATTCGCTTGACGCTGCTG | 4.26 z-score
CCGATTAACATCAAAAATCCCCTTGATGTTAATCGGGTCTTGATTCGCTTGACGCTGCTG | 8.57 z-score
CCGATTAACATCAGGGGGAGTAATGATGTTAATCGGGTCTTGATTCGCTTGACGCTGCTG | 4.18 z-score
CCGATTAACATCACTCATCCCCGTGATGTTAATCGGGTCTTGATTCGCTTGACGCTGCTG | 2.51 z-score
CCGATTAACATCAGAATTCCCCATGATGTTAATCGGGTCTTGATTCGCTTGACGCTGCTG | 6.99 z-score
CCGATTAACATCAATCCTCCCCCTGATGTTAATCGGGTCTTGATTCGCTTGACGCTGCTG | 4.98 z-score
CCGATTAACATCACCCTTCCCCCTGATGTTAATCGGGTCTTGATTCGCTTGACGCTGCTG | 4.32 z-score
CCGATTAACATCAGGGGACTCACTGATGTTAATCGGGTCTTGATTCGCTTGACGCTGCTG | 4.46 z-score
CCGATTAACATCAGGGGGATTAATGATGTTAATCGGGTCTTGATTCGCTTGACGCTGCTG | 5.39 z-score
CCGATTAACATCAGGGGGATAACTGATGTTAATCGGGTCTTGATTCGCTTGACGCTGCTG | 5.34 z-score
CCGATTAACATCACGATTTCCCCTGATGTTAATCGGGTCTTGATTCGCTTGACGCTGCTG | 5.72 z-score
CCGATTAACATCAAAATACTCCCTGATGTTAATCGGGTCTTGATTCGCTTGACGCTGCTG | 4.2 z-score
CCGATTAACATCAGGGGAATTTATGATGTTAATCGGGTCTTGATTCGCTTGACGCTGCTG | 8.72 z-score
CCGATTAACATCAGGGGGTTCCATGATGTTAATCGGGTCTTGATTCGCTTGACGCTGCTG | 6.05 z-score
CCGATTAACATCAGGGGGATTCATGATGTTAATCGGGTCTTGATTCGCTTGACGCTGCTG | 6.1 z-score
CCGATTAACATCACACAACCCCCTGATGTTAATCGGGTCTTGATTCGCTTGACGCTGCTG | 3.93 z-score
CCGATTAACATCAATACTTCCCCTGATGTTAATCGGGTCTTGATTCGCTTGACGCTGCTG | 5.35 z-score
CCGATTAACATCAAGATTTCCCATGATGTTAATCGGGTCTTGATTCGCTTGACGCTGCTG | 3.35 z-score
CCGATTAACATCAAATTGTCCCCTGATGTTAATCGGGTCTTGATTCGCTTGACGCTGCTG | 4.84 z-score
CCGATTAACATCAGGGTATTTTATGATGTTAATCGGGTCTTGATTCGCTTGACGCTGCTG | 7.07 z-score

Sequence | binding signal
CCGATTAACATCACAATCCCCCCTGATGTTAATCGGGTCTTGATTCGCTTGACGCTGCTG | 5.25 z-score
CCGATTAACATCAGGGGAGTTACTGATGTTAATCGGGTCTTGATTCGCTTGACGCTGCTG | 5.17 z-score
CCGATTAACATCAGGGGGAAGAATGATGTTAATCGGGTCTTGATTCGCTTGACGCTGCTG | 4.87 z-score
CCGATTAACATCAGGGCCTCCCCTGATGTTAATCGGGTCTTGATTCGCTTGACGCTGCTG | 6.75 z-score
CCGATTAACATCAAAGTCCCCCTTGATGTTAATCGGGTCTTGATTCGCTTGACGCTGCTG | 6.66 z-score
CCGATTAACATCAGGGGGGTTAATGATGTTAATCGGGTCTTGATTCGCTTGACGCTGCTG | 4.51 z-score
CCGATTAACATCAACTTCCCCCCTGATGTTAATCGGGTCTTGATTCGCTTGACGCTGCTG | 6.32 z-score
CCGATTAACATCAGGGGGCTATATGATGTTAATCGGGTCTTGATTCGCTTGACGCTGCTG | 3.69 z-score
CCGATTAACATCAAGGGGGAAAATGATGTTAATCGGGTCTTGATTCGCTTGACGCTGCTG | 6.14 z-score
CCGATTAACATCAGGATACCCCCTGATGTTAATCGGGTCTTGATTCGCTTGACGCTGCTG | 6.35 z-score
CCGATTAACATCACCAAATCCCCTGATGTTAATCGGGTCTTGATTCGCTTGACGCTGCTG | 4.54 z-score
CCGATTAACATCAGGGGCCCCCCTGATGTTAATCGGGTCTTGATTCGCTTGACGCTGCTG | 7.54 z-score
CCGATTAACATCAGGACTCCCCCTGATGTTAATCGGGTCTTGATTCGCTTGACGCTGCTG | 9.21 z-score
CCGATTAACATCAAAACTTCCCCTGATGTTAATCGGGTCTTGATTCGCTTGACGCTGCTG | 8.18 z-score
CCGATTAACATCAGGGGAACGCATGATGTTAATCGGGTCTTGATTCGCTTGACGCTGCTG | 3.75 z-score
CCGATTAACATCAGGGGACTCCATGATGTTAATCGGGTCTTGATTCGCTTGACGCTGCTG | 4.63 z-score
CCGATTAACATCAATTCCCCAGGTGATGTTAATCGGGTCTTGATTCGCTTGACGCTGCTG | 3.8 z-score
CCGATTAACATCAGGGGAAGACCTGATGTTAATCGGGTCTTGATTCGCTTGACGCTGCTG | 7.72 z-score
CCGATTAACATCAGGGCGCCCCCTGATGTTAATCGGGTCTTGATTCGCTTGACGCTGCTG | 7.98 z-score
